The supplement of paper PMC10849652
Of roughly 7,900 targets only a part is listed; those with a hit were picked by preference. About 0.6% of all pairs of compound and target were hits.

Key:
Test in all cases: log2 fold change, soluble protein after heating vs DMSO (PISA); higher = thermal stabilisation; K562 cells, 10 uM, 30 min; active = over 0.2 and 3.5 SD of the protein, either way, in both replicates (recomputed)
[1] = compound: NC(=O)Nc1cc(-c2cccc(F)c2)sc1C(=O)N[C@H]1CCCNC1
How it was run: (§1)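 Soluble protein was quantified by TMTpro 16plex LC-MS/MS after channel sums were equalised. It was obtained as the supernatant after 21,000xg for 90 min from pooled aliquots of K562 cells (2×10^6 cells/mL, 10 μM compound, 30 min) heated for 3 min across 48°C-58°C and extracted in PBS with 0.5% NP-40 at 4°C. Thermal stability values are relative to control samples and come from duplicates. They are given as log2 fold changes.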

[2] = compound: NC(=O)c1cnc(N[C@@H]2CCCC[C@@H]2N)nc1Nc1cccc(-n2nccn2)c1
How it was run: as §1

[3] = compound: NC1(c2ccc(-c3nc4ccn5c(=O)[nH]nc5c4cc3-c3ccccc3)cc2)CCC1
How it was run: as §1

[4] = compound: NCC(=O)Nc1ccc(-n2nc(C(F)(F)F)cc2-c2ccc3c(ccc4ccccc43)c2)cc1
How it was run: as §1

[5] = compound: Nc1ccccc1NC(=O)c1ccc(CNC(=O)OCc2cccnc2)cc1 [entinostat]
How it was run: as §1

[6] = compound: O=C(CCCCCCC(=O)Nc1ccccc1)NO [vorinostat]
How it was run: as §1

[7] = compound: O=C(CCCCCCNC(=O)c1cnc(N(c2ccccc2)c2ccccc2Cl)nc1)NO [citarinostat]
How it was run: as §1

[8] = compound: O=C(O)c1ccc2c(c1)nc(Nc1cccc(Cl)c1)c1ccncc12 [silmitasertib]
How it was run: as §1

[9] = compound: O=C1NC(=O)C(c2cnc3ccccn23)=C1c1cn2c3c(cc(F)cc13)CN(C(=O)N1CCCCC1)CC2
How it was run: as §1

[10] = compound: c1cc(OCCN2CCCCC2)cc(-c2n[nH]c3ccc(-c4nnc[nH]4)cc23)c1
How it was run: as §1

[11] = compound: c1cn2cc(-c3ccc4cn[nH]c4c3)nc(Nc3ccc(N4CCOCC4)cc3)c2n1 [entospletinib]
How it was run: as §1

Measured: log2 fold change

LRBA (UniProt P50851)
Chain of UniProt P50851 (P50851 whole entry, looked up): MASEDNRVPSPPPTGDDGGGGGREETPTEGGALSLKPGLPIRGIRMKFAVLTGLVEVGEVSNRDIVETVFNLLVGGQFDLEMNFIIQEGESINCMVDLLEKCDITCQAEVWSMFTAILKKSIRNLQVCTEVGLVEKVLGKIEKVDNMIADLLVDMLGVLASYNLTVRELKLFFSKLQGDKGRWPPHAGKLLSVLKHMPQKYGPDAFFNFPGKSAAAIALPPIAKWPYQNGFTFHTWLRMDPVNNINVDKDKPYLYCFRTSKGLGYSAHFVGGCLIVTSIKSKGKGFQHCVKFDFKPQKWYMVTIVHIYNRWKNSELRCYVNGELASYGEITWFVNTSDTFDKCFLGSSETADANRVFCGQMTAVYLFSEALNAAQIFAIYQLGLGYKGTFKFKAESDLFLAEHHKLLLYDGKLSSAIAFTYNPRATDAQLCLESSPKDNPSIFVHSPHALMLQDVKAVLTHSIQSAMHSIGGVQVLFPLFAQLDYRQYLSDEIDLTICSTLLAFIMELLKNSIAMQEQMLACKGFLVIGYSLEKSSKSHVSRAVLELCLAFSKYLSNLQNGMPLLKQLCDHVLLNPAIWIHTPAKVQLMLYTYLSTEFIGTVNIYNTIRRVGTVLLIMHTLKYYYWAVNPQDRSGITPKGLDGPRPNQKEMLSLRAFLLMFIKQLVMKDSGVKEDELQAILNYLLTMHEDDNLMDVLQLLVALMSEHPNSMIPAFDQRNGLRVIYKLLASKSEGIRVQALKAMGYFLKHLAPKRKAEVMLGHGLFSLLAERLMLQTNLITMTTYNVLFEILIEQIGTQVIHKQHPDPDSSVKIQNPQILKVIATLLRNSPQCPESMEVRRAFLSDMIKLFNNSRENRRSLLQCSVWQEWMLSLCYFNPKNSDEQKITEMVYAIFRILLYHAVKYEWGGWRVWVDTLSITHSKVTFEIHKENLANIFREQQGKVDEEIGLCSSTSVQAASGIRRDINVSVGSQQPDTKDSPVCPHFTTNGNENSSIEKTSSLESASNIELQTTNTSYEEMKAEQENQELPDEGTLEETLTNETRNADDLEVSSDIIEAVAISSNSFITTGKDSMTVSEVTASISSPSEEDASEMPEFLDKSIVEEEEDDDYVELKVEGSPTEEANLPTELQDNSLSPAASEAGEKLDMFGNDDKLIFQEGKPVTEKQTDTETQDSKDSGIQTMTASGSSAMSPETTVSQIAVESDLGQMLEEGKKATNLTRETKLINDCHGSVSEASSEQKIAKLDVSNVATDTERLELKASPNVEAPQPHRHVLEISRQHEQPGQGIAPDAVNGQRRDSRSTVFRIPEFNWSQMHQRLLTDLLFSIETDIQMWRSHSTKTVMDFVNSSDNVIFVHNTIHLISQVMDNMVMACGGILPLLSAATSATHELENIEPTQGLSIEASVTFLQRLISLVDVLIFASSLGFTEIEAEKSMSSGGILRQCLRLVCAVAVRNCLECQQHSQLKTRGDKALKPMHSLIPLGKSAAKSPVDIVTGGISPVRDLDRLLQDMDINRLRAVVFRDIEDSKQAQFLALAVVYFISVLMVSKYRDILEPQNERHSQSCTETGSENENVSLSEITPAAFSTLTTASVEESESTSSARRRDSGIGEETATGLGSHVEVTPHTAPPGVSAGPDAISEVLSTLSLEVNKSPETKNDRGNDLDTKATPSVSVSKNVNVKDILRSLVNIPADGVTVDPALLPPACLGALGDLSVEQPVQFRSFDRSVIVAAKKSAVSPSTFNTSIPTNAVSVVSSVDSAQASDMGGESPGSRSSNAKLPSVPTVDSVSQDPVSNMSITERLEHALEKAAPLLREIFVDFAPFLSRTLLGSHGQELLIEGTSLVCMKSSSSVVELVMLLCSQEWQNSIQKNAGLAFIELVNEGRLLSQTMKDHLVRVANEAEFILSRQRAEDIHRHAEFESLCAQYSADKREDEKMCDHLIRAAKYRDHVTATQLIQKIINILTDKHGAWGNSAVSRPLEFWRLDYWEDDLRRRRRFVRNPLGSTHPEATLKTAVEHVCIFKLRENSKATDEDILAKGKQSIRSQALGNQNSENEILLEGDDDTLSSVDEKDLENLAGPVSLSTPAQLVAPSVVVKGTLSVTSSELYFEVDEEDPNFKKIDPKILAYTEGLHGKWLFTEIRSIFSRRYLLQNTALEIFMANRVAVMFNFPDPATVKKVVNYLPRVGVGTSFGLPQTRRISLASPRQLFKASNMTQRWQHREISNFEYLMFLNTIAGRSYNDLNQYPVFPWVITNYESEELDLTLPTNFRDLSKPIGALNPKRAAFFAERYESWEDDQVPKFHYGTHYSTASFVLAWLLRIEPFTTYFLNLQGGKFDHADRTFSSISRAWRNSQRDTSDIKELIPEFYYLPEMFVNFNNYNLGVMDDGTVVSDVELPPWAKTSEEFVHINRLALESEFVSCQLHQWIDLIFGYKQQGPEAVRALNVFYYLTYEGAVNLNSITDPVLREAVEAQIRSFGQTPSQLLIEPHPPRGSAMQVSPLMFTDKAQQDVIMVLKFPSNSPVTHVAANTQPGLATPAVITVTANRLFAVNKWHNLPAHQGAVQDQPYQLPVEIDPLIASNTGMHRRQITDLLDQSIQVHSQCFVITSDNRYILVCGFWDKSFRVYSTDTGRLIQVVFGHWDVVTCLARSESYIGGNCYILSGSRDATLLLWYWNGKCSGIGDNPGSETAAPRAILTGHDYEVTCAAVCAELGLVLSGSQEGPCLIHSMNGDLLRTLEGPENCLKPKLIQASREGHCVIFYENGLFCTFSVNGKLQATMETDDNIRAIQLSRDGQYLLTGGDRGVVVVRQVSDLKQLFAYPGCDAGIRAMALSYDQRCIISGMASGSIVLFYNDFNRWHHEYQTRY
inactive: [1] 0.002 | [2] -0.058 | [3] -0.146 | [4] -0.039 | [5] 0.016 | [6] 0.049 | [7] 0.034 | [8] 0.033 | [9] -0.025 | [10] -0.026 | [11] -0.002

MAP3K7 (UniProt O43318)
Chain of UniProt O43318 (O43318 whole entry, looked up): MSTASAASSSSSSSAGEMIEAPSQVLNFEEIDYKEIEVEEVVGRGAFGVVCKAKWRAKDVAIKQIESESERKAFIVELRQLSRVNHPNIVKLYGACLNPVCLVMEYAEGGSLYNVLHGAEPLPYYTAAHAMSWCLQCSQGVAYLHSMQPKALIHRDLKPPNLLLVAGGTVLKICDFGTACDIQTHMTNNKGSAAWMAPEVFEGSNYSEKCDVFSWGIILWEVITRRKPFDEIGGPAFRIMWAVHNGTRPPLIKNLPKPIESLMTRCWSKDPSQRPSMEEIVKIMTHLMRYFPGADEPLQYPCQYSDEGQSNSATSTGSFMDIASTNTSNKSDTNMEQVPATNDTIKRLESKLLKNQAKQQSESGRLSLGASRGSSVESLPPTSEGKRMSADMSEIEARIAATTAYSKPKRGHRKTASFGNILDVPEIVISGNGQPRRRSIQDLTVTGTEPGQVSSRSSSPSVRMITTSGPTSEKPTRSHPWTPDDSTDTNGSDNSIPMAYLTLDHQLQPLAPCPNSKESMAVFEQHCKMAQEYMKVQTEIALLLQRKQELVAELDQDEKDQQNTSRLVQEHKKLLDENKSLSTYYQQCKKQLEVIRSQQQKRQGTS
inactive: [1] -0.162 | [2] 0.033 | [3] -0.141 | [4] -0.086 | [5] 0.035 | [6] 0.033 | [7] 0.063 | [8] 0.004 | [9] 0.091 | [10] -0.068 | [11] 0.055

KIF3A (UniProt Q9Y496)
inactive: [1] 0.075 | [2] 0.078 | [3] -0.011 | [4] -0.014 | [5] -0.011 | [6] -0.137 | [7] -0.076 | [8] -0.068 | [9] -0.048 | [10] -0.051
active: [11] 0.491

JMJD6 isoform 3 (UniProt Q6NYC1)
inactive: [1] 0.01 | [2] -0.057 | [3] -0.068 | [4] -0.019 | [5] 0.039 | [6] 0.048 | [7] 0.064 | [8] 0.081 | [9] -0.061 | [10] -0.014 | [11] 0.006

LDLR (UniProt P01130)
inactive: [1] 0.005 | [2] 0.093 | [3] 0.008 | [4] 0.124 | [5] 0.057 | [6] -0.038 | [7] -0.035 | [8] 0.074 | [9] 0.019 | [10] -0.071 | [11] -0.008

LPCAT3 (UniProt Q6P1A2)
inactive: [1] -0.074 | [2] -0.105 | [3] -0.185 | [4] -0.229 | [5] 0.044 | [6] 0.024 | [7] 0.087 | [8] 0.05 | [9] -0.091 | [10] 0.072 | [11] 0.012

LMBRD2 (UniProt Q68DH5)
inactive: [1] 0.028 | [2] 0.044 | [3] 0.099 | [4] -0.025 | [5] -0.011 | [6] -0.015 | [7] 0.057 | [8] -0.049 | [9] -0.09 | [10] -0.005 | [11] 0.024

MAGEA9 (UniProt P43362)
inactive: [1] -0.017 | [2] -0.027 | [3] -0.243 | [4] 0.033 | [5] 0 | [6] 0.132 | [7] 0.013 | [8] 0.052 | [9] -0.079 | [10] -0.106 | [11] 0.083

MDC1 (UniProt Q14676)
inactive: [1] 0.115 | [2] -0.075 | [3] -0.054 | [4] 0.153 | [5] 0.001 | [6] -0.164 | [7] 0.062 | [8] -0.116 | [9] -0.026 | [10] -0.086 | [11] -0.054

KIF11 (UniProt P52732)
inactive: [1] -0.096 | [2] -0.075 | [3] -0.001 | [4] -0.067 | [5] 0.023 | [6] 0.099 | [7] -0.006 | [8] 0.147 | [9] 0.182 | [10] -0.044 | [11] 0.058

KLHDC4 (UniProt Q8TBB5)
inactive: [1] 0.013 | [2] -0.006 | [3] 0.224 | [4] -0.105 | [5] -0.055 | [6] -0.014 | [7] 0.042 | [8] -0.003 | [9] 0.125 | [10] -0.036 | [11] 0.065

MAP4 (UniProt E7EVA0)
inactive: [1] 0.162 | [2] 0.165 | [3] 0.144 | [4] 0.105 | [5] -0.096 | [6] -0.018 | [7] -0.164 | [8] 0.003 | [9] 0.106 | [10] -0.075 | [11] -0.007

LYN (UniProt P07948)
inactive: [2] 0.048 | [3] -0.048 | [4] -0.016 | [5] -0.006 | [6] 0.058 | [7] 0.017 | [8] 0.176 | [9] 0.022 | [10] 0.143 | [11] -0.024
active: [1] 0.385

KEAP1 (UniProt Q14145)
inactive: [1] 0.007 | [2] -0.027 | [3] -0.076 | [4] -0.034 | [5] 0.051 | [6] 0.156 | [7] -0.005 | [8] 0.122 | [9] 0.143 | [10] -0.055 | [11] 0.101

ITIH4 (UniProt Q14624)
inactive: [1] 0.064 | [2] -0.041 | [3] -0.136 | [4] -0.054 | [5] 0.048 | [6] 0.343 | [7] 0.054 | [8] 0.083 | [9] -0.005 | [10] 0.275 | [11] 0.124

IWS1 (UniProt Q96ST2)
inactive: [1] -0.049 | [2] 0.034 | [3] -0.028 | [4] -0.171 | [5] 0.012 | [6] -0.008 | [7] -0.059 | [8] 0.054 | [9] -0.032 | [10] 0 | [11] 0.159

MEPCE (UniProt Q7L2J0)
inactive: [1] -0.085 | [2] -0.152 | [3] -0.127 | [4] -0.004 | [5] 0.063 | [6] 0.107 | [7] 0.005 | [8] 0.02 | [9] -0.019 | [10] 0.026 | [11] 0.154

KEL (UniProt P23276)
inactive: [1] -0.004 | [2] 0.088 | [3] -0.215 | [4] 0.017 | [5] -0.022 | [6] 0.03 | [7] 0.019 | [8] 0.108 | [9] 0.115 | [10] -0.001 | [11] -0.023

LEMD2 (UniProt Q8NC56)
inactive: [1] 0.008 | [2] -0.139 | [3] -0.112 | [4] -0.157 | [5] 0.004 | [6] 0.04 | [7] 0.058 | [8] -0.044 | [9] -0.02 | [10] -0.046 | [11] -0.039

MAGOHB (UniProt Q96A72)
Chain of UniProt Q96A72 (Q96A72 whole entry, looked up): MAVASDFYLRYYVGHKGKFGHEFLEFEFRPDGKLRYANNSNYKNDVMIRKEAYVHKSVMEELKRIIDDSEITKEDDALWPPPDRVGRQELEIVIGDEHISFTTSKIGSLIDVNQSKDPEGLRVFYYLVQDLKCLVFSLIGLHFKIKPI
inactive: [1] -0.081 | [2] 0.177 | [3] -0.039 | [4] -0.132 | [5] 0.016 | [6] -0.023 | [7] 0.043 | [8] -0.006 | [9] 0.002 | [10] -0.089 | [11] 0.097

IRF3 (UniProt Q14653)
active: [1] 0.221
inactive: [2] -0.021 | [3] -0.021 | [4] -0.022 | [5] -0.078 | [6] 0.06 | [7] 0.028 | [8] -0.044 | [9] -0.047 | [10] -0.028 | [11] -0.022

KPNB1 (UniProt Q14974)
inactive: [1] 0.025 | [2] -0.087 | [3] -0.073 | [4] -0.037 | [5] 0.055 | [6] 0.038 | [7] 0.097 | [8] 0.099 | [9] 0.068 | [10] -0.059 | [11] 0.078

MAPRE3 (UniProt Q9UPY8)
inactive: [1] -0.002 | [2] -0.053 | [3] -0.112 | [4] -0.052 | [5] 0.066 | [6] 0.002 | [7] 0.049 | [8] 0.004 | [9] -0.087 | [10] -0.04 | [11] -0.041

KSR1 (UniProt Q8IVT5)
inactive: [1] -0.333 | [2] -0.049 | [3] 0.236 | [4] -0.111 | [5] 0.044 | [6] 0.013 | [7] 0.045 | [8] -0.279 | [9] -0.118 | [10] -0.193 | [11] 0.038

KTN1 (UniProt Q86UP2)
Chain of UniProt Q86UP2 (Q86UP2 whole entry, looked up): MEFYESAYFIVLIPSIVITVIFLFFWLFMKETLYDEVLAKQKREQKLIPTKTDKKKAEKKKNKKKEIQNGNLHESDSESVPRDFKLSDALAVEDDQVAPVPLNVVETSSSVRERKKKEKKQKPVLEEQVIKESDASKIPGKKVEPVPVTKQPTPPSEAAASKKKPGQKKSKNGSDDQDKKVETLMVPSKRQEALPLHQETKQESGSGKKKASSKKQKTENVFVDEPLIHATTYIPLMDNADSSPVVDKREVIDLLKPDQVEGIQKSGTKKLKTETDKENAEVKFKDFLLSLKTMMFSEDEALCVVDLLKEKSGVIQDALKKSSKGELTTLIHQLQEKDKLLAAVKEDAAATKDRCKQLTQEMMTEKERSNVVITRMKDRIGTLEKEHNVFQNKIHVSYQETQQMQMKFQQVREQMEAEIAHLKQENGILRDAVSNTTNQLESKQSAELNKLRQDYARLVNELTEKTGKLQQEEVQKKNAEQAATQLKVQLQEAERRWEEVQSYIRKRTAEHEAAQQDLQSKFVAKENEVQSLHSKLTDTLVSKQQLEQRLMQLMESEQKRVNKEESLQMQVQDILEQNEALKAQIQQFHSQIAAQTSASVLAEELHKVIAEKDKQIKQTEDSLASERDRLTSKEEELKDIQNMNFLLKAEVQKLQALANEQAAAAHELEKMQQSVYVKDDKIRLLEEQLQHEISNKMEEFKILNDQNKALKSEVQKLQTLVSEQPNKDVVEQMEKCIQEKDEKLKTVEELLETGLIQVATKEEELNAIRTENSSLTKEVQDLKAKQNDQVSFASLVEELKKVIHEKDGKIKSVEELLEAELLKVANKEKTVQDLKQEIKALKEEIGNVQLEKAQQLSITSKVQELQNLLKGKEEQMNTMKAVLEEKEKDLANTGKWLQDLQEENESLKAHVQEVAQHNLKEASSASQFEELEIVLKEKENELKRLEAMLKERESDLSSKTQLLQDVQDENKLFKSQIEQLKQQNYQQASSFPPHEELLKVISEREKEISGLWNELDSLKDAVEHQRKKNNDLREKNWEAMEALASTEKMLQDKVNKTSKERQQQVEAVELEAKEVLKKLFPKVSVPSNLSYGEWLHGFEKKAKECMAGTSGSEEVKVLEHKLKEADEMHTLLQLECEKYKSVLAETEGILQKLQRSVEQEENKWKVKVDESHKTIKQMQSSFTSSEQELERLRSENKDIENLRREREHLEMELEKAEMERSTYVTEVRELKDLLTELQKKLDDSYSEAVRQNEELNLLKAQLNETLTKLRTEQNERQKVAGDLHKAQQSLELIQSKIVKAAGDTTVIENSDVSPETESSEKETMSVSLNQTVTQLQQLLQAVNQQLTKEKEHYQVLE
inactive: [1] 0.036 | [2] 0.06 | [3] 0.035 | [4] -0.038 | [5] 0.05 | [6] 0.027 | [7] 0.033 | [8] 0.06 | [9] 0.148 | [10] -0.189 | [11] -0.043

LRRFIP1 (UniProt Q32MZ4)
inactive: [1] -0.027 | [2] 0.015 | [3] 0.056 | [4] 0.024 | [5] -0.042 | [6] -0.079 | [7] -0.007 | [8] 0.049 | [9] 0.01 | [10] -0.013 | [11] 0.004

KCT2 (UniProt Q8NC54)
active: [3] -0.378
inactive: [1] 0.047 | [2] -0.029 | [4] 0.013 | [5] -0.054 | [6] 0.022 | [7] 0.05 | [8] 0.035 | [9] 0.047 | [10] -0.02 | [11] 0.022
